# KCNQ2 enhance: enhances the rat KCNQ2 potassium channel | O88943 | AID 2239 | B-score at 10 µM | CHO-K1 KCNQ2, FluxOR thallium flux fluorescence; active compounds read high | 0.54% of 310,000 active;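 active = fluorescence ratio B-score at least 3 SD of library B-scores, with initial fluorescence B-score within 3 of them, cut at about 5.3 in these data; same plate scores as AID 2156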;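 note: B-score of peak minus minimum over baseline fluorescence ratio after K+ and Tl+ stimulus; positive B-score means potentiation of KCNQ2 with more thallium influx and brighter signal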
# KCNQ2 inh: blocks the rat KCNQ2 potassium channel. O88943. B-score at 10 µM. CHO-K1 KCNQ2, FluxOR thallium flux, 20 min; active compounds read low. 1.1% of 310,000 active;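 active = fluorescence ratio B-score at most minus 3 library SDs, with starting brightness B-score within 2 library SDs, cut at about -5.5 in these data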
# A number is an active result; . = inactive; / = not tested or not shown. In the library only some 1.6% were active in any assay of this set; here they are far more common.
SMILES,KCNQ2 enhance,KCNQ2 inh
Cc1ccc(C(c2nnnn2C2CCCC2)N2CCN(c3nc4ccccc4s3)CC2)cc1 (configuration not stated),.,-6.38
CC(C)Oc1cc(C(=O)NC2CCCCC2)c2ccccc2n1,.,-6
COc1ccc(OC)c(NC(=O)CN(Cc2ccc(F)cc2)C2CCCCC2)c1,.,-7.9
CCOc1ccc(N(CC(=O)Nc2ccc(OC)cc2)C2=NC3CS(=O)(=O)CC3S2)cc1 (configuration not stated),.,.
O=C(CSc1nccc(-c2cccs2)n1)Nc1ccc(Cl)cc1,.,.
O=C(Nc1ccccc1)N(Cc1ccccc1)CC(O)C(F)(F)F (configuration not stated),/,.
CCOc1cc(CNc2ccccc2)cc(Br)c1OCC(=O)NC(C)(C)C,.,-5.9
CC(C)(C)c1ccc(C(=O)CSc2n[nH]c(=O)[nH]c2=O)cc1,.,.
CCCOc1ccc(C(=O)N/N=C/c2c[nH]c3ccc(Br)cc23)cc1,.,.
CCOc1ccc(Cc2c(Cl)nc(SC)nc2N(C)C)cc1,.,-7.2
CC[C@H]1CC2CN3CCc4c([nH]c5c([C@H]6C[C@H]7[C@H](CC)CN(C)[C@@H](Cc8c6[nH]c6ccccc86)[C@H]7C(=O)OC)c(OC)ccc45)C(C(=O)OC)(C2)C13,.,-7.51
O=C(C1CCCCC1)N1CCN(S(=O)(=O)c2cccc([N+](=O)[O-])c2)CC1,/,.
Oc1ccc(Cl)cc1C1=NNC(c2cccs2)C1 (configuration not stated),12,.
COc1ccc2o/c(=N\O)c(C(=O)Nc3ccc(C)cc3)cc2c1,.,-10
Cc1ccc(NC(=O)C(C)OC(=O)c2ccc(Cl)nc2)cc1S(=O)(=O)N1CCOCC1 (configuration not stated),.,.
CCOc1ccccc1C(=O)NC(C(=O)NCc1ccccc1OC)C(C)C (configuration not stated),.,-6.2
CCCN(CCC)C(=O)c1ccc2c(c1)N(CC)C(=O)c1ccccc1S2(=O)=O,/,.
COc1ccccc1NC(=O)CSc1nnc(C)s1,.,.
CSc1ccccc1NC(=O)CSc1n[nH]c(N)n1,/,.
CC(C)C(c1nnnn1C1CCCCC1)N1CCc2ccccc21 (configuration not stated),/,.
CC(C)(C)c1ccc(Cn2nnc3c(=O)[nH]c(C4CCCN(C(=O)c5cccs5)C4)nc32)cc1 (configuration not stated),/,.
C/C(=N\NC(=O)c1ccc(Cn2cc(Br)cn2)o1)c1ccc(NC(=O)c2ccoc2C)cc1,/,.
CCCNC(=O)Cc1ccsc1,.,-7.8
O=C(NCc1cccnc1)Nc1cccc(C(F)(F)F)c1,.,.
CN(C)c1cccc(/C=C(\C#N)c2ccccc2)c1,.,-5.68
SMILES,KCNQ2 enhance,KCNQ2 inh
CN1/C(=C\C(=O)Nc2ccc(Br)cc2)C(C)(C)c2ccccc21,/,.
COCCn1c(C)cc(C(=O)CSc2nc(C)cc(C)c2C#N)c1C,/,.
COc1ccc(NC(=O)COc2ccc3c(C)cc(=O)oc3c2)cc1S(=O)(=O)N1CCCCC1,.,.
C=CCSc1nnc(NC(=O)c2nc(SCC)ncc2Cl)s1,.,.
CC1CN(CC(=O)Nc2nc(-c3ccc(Cl)cc3)cs2)CC(C)O1 (configuration not stated),/,.
COc1ccc(O[C@H]2C=C[C@@H](c3ccccc3)O[C@@H]2COC(=O)CC/C(C)=N/OC[C@@H](O)COCc2ccco2)cc1,/,.
Cc1ccc(NC(=O)CSC2=NN3CCCC(=O)N=C3S2)cc1Cl,/,.
COc1cccc(CNC(=O)CCCn2nc(C)n3c(cc4sccc43)c2=O)c1,.,.
O=S(=O)(Nc1ccc(Cl)cn1)c1cccs1,.,.
Cc1c(C(=O)CN2CCCC(C)(C)C2)c2ccccc2n1C,.,.
COc1cc(C(=O)COC(=O)c2cc([N+](=O)[O-])ccc2N2CCOCC2)ccc1OC(F)F,/,.
O=C1C(c2ccc(F)cc2)N(C2CCCCC2)C(=O)CN1C1CCCC1 (configuration not stated),/,.
COc1ccc(C2(c3ccc(O)cc3O)CC(c3ccccc3Cl)NC(=S)N2)cc1 (configuration not stated),6.1,.
O=C(CNS(=O)(=O)c1ccc(Br)s1)NCc1ccc(F)cc1,.,-5.9
CCN1CCN(CC(O)COC(c2ccccc2)c2ccccc2C)CC1 (configuration not stated),.,.
C/C(=N\NC(=O)c1nnn(-c2nonc2N)c1CN1CCC(C)CC1)c1cccc(Br)c1,.,-5.7
COCCn1c(SCC(=O)Nc2ncc(C)s2)nc2sc3c(c2c1=O)CCC3,.,.
COc1ccccc1NC(=O)OC(C)c1ccc(Cl)cc1 (configuration not stated),.,-5.8
CC(C)(C)N(Cc1ccccc1)C(=O)COc1cccnc1[N+](=O)[O-],/,.
O=C(CN1C(=O)COc2ccc(S(=O)(=O)N3CCCC3)cc21)NC1CCCCCCC1,11,.
Nc1c2c(nc3ccccc13)N(C1CCCCC1)CC2,.,.
COC(=O)c1ccc(NC(=O)CCN2CCOCC2)cc1,.,.
Cc1ccc(N/C=C/C(=O)c2cccs2)cc1C,/,.
CCCc1c(-c2ccc(O)cc2)nn(-c2ccc(O)cc2)c1-c1ccc(O)cc1,.,-6.6
COc1ccc(C2CC(c3cccs3)=NN2S(C)(=O)=O)cc1 (configuration not stated),.,.
SMILES,KCNQ2 enhance,KCNQ2 inh
O=C(CSc1nnc(Cc2ccccc2)n1Cc1ccco1)NC12CC3CC(CC(C3)C1)C2,.,-7.7
Brc1cccc2sc(N3CCCC3)nc12,.,.
O=C1N=C(N2CCOCC2)S/C1=C\c1cccs1,8.8,.
O=S(=O)(c1ccc(F)c(F)c1)N1CCN(CCc2ccccc2)CC1,/,.
CCOC(=O)c1c(C)n(C)c2ccc(OCC(O)CNC(CC)CO)cc12 (configuration not stated),.,.
CC1(C)SC(=S)N(/N=C/c2ccc(O)cc2)C1N(O)C(=O)Nc1ccc([N+](=O)[O-])cc1 (configuration not stated),.,-7.55
COc1ccc2nc(N3C(=O)CNC3=S)sc2c1,.,.
Cc1ccccc1NS(=O)(=O)c1ccc(C(=O)N2CCN(S(=O)(=O)c3ccccc3)CC2)cc1,/,.
COc1ccccc1N1CCN(S(=O)(=O)c2cc(-c3cc(C)no3)ccc2C(C)C)CC1,.,-6
COCCCNCCCOc1ccc(Cl)cc1Br,/,.
COc1ccccc1-n1c(SCc2cc(=O)oc3cc(O)ccc23)nc2ccccc2c1=O,/,.
COCC(=O)Oc1c(Sc2ccccc2[N+](=O)[O-])c(C)nn1C(C)(C)C,/,.
O=C(c1cccn2c(=O)c3ccc(Cl)cc3nc12)N1CCN(Cc2ccc3c(c2)OCO3)CC1,.,-5.85
COc1cc(OC)cc(C(=O)NN(CCC#N)C2=NS(=O)(=O)c3ccccc32)c1,.,.
O=C(Cc1cccs1)N1CCN(c2ccc([N+](=O)[O-])cc2)CC1,.,-5.5
COc1cc(C)c(CN2CCC(n3nccc3NC(=O)C3CC3)CC2)cc1C,.,.
Cc1ccc(OCC(=O)NCCCNC(=O)c2ccccn2)cc1C,.,.
COc1ccc(-c2cc(C3CCN(C(=O)OC(C)(C)C)CC3)[nH]n2)cc1,/,.
CSc1ccccc1NC(=O)CN(C1CCCCC1)S(C)(=O)=O,/,.
COC(=O)c1ccccc1NC(=O)c1cn(-c2ccc(C)c(C)c2)c(=O)c2ccccc12,/,.

# High-throughput results as filed in PubChem.
